Bioassay records from PubChem.
Fam108B inh: Fam108B inhibition, counter-screen for RBBP9 inhibitors; recombinant Fam108B, FP-Rh probe fluorescence polarization; inhibition, % at 9.51 µM; actives 0.33% (n = 300,000);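 active means inhibition above the screen mean inhibition plus 3 SD, computed separately per campaign, cut at about 18% in these data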;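 further: inhibitors lower polarization as less probe binds the enzyme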
LYPLA2 inh: counter-screen for PME1 inhibitors: inhibitors of human LYPLA2; O95372; recombinant LYPLA2, FP-Rh probe fluorescence polarization; inhibition, % at 5.9 µM; actives 0.38% (n = 320,000); AID 2177;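 active means inhibition above the screen-wide mean plus 3 SD, limit set per campaign, cut at about 26% in these data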;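 further: 0% = LYPLA2 with DMSO and 100% = wells lacking LYPLA2 enzyme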
Target sequence (O95372 whole entry, looked up): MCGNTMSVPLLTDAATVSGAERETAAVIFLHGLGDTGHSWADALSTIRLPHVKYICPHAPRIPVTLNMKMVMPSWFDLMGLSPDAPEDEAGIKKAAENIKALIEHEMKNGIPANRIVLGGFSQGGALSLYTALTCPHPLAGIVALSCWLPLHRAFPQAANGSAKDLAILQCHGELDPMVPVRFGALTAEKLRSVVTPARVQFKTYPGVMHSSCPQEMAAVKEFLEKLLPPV
LYPLA1 counter: LYPLA1 (human) inhibition in PME1 counter-screen. O75608. recombinant LYPLA1, FP-Rh probe fluorescence polarization. inhibition, % at 5.9 µM. actives 0.16% (n = 320,000);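 active means inhibition above the mean of all tested compounds plus 3 SD, set per campaign, cut at about 14% in these data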;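 further: inhibitors block serine hydrolase probe labeling of LYPLA1 so polarization falls; 0% = enzyme with DMSO and 100% = wells lacking LYPLA1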
PAD4 inh: blocks human protein arginine deiminase 4 | inhibition, % at 6.36 µM | recombinant PAD4, RCA probe fluorescence polarization | actives 0.41% (n = 330,000) | Q9UM07;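 active means percent inhibition above a cutoff equal to the mean of all tested compounds plus 3 SD, cut at about 15% in these data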;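 further: 0% = PAD4 with RCA probe and DMSO and 100% = probe without PAD4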
PME-1 inh: blocks human protein phosphatase methylesterase 1; actives 0.53% (n = 320,000); AID 2130; Q9Y570; recombinant PME-1, FP-Rh probe fluorescence polarization; inhibition, % at 5.9 µM;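 active means inhibition above the campaign mean of all compounds plus 3 SD, cut at about 26% in these data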;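 further: competitive labeling of PME-1 active site by serine hydrolase directed probe; 0% = PME-1 with DMSO and 100% = wells lacking PME-1 enzyme; inhibitors block probe labeling so polarization falls and inhibition rises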
Target sequence (Q9Y570 whole entry, looked up): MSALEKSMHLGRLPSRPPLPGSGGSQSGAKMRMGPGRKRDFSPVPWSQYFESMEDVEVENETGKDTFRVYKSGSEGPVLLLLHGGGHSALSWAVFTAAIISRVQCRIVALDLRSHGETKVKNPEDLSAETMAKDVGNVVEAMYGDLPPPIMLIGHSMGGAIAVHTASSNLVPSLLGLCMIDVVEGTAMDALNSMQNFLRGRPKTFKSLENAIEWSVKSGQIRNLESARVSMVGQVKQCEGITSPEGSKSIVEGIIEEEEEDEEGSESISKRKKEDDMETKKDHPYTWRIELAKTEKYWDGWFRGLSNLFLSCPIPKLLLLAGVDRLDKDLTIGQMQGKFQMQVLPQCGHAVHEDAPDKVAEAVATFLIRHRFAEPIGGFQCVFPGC
GSTO1 inh: GSTO1 inhibition, counter-screen for RBBP9 inhibitors | recombinant GSTO1, activity-based probe fluorescence polarization | P78417 | actives 1.1% (n = 300,000) | inhibition, % at 5.96 µM;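 active means inhibition above the campaign mean inhibition plus 3 SD, cut at about 35% in these data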;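 further: 0% = GSTO1-1 with DMSO and 100% = wells lacking GSTO1-1 enzyme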
* marks the source's active call; other numbers are inactive results; nt = no result shown. The list is not random: actives were taken first. Their share in the collection is about 1.8%.

SMILES | Fam108B inh | LYPLA2 inh | LYPLA1 counter | PAD4 inh | PME-1 inh | GSTO1 inh
COCC(=O)NCc1ccc2c(c1)cc(C)n2C | -0.4 | -6.4 | 3.1 | 14.8* | 6.5 | 0.9
OCC#Cc1ncc(C(F)(F)F)cc1Cl | -1.6 | -0.2 | 1.9 | -1.9 | -3.0 | 83.4*
O=C(CN1CCN(c2ccc(O)cc2)CC1)Nc1cc(S(=O)(=O)N2CCCC2)ccc1Cl | 3.0 | 3.2 | 2.5 | -0.2 | 36.9* | 20.0
Cc1ccc(C(=O)Nc2nc(-c3ccccn3)cs2)s1 | nt | -7.4 | -2.6 | 1.8 | -4.4 | nt
Nc1[nH]n(-c2ccccc2)c(=O)c1N=Nc1ccc2c(c1)OCO2 | 17.6 | 6.3 | 1.8 | -0.8 | 33.1* | 14.8
CC(C)NC(=S)N=Nc1c(O)[nH]c2ccc(C(C)C)cc12 | 0.8 | 0.5 | 1.3 | -2.7 | 28.6* | -3.8
Cc1ccc2nc(Cl)c3nnnn3c2c1 | -2.9 | 5.8 | 0.8 | 21.7* | -0.3 | -14.4
CC(/C=C1\SC(=S)N(NC(=O)c2ccc(C)cc2)C1=O)=C\c1ccccc1 | -21.1 | -35.9 | -14.1 | -8.1 | -30.8 | -6.9
CCN1CCN(CCCNC(=O)C2CCCN(c3nc4c(C)cc(C)cc4s3)C2)CC1 (stereo unspecified) | -4.7 | 3.7 | -0.2 | -3.0 | -5.4 | 3.5
Cc1ccc2[nH]c(C(=O)N3CCN(c4cccc(Cl)c4)CC3)cc2c1 | -0.1 | 4.4 | -0.5 | 4.6 | -0.5 | 2.3
CCOc1ccc(S(=O)(=O)NCc2cccnc2)cc1C(C)C | -2.6 | 0.2 | 1.1 | -4.5 | 8.5 | -1.7
O=C(O)c1cc(Nc2cc(Cl)c3nonc3c2[N+](=O)[O-])ccc1O | 0.5 | 19.9 | -1.5 | 6.1 | -0.7 | 35.9*
CC(Cl)C(=O)c1c[nH]c2ccccc12 (stereo unspecified) | 0.2 | -4.3 | 0.1 | 3.8 | 0.4 | 36.5*
COc1cccc(-c2nc(NC3CCCC3)c3ccccc3n2)c1O | 15.0 | 0.0 | -5.0 | 2.3 | 27.4* | 4.5
Cc1ccc2[nH]cc(C(=O)CCl)c2c1 | -4.4 | -8.3 | -5.4 | 1.6 | 3.2 | 93.2*
COc1ccc(N(C(=O)CCl)C(C(=O)NC2CCCCC2)c2cccnc2)cc1 (stereo unspecified) | 0.2 | 7.0 | 3.9 | 1.7 | 3.6 | 98.3*
c1ccc(Nc2cccc(Nc3ccccc3)c2)cc1 | 8.2 | 4.9 | -0.6 | -7.3 | 7.0 | 3.6
Cc1nnc(SC(C(=O)Nc2ccc(Cl)c([N+](=O)[O-])c2)c2ccccc2)[nH]c1=O (stereo unspecified) | 0.8 | -6.3 | -2.2 | -2.4 | -8.9 | -27.6
CCCC(=O)N(Cc1cc(=O)[nH]c2ccccc12)c1ccccc1OC | -1.6 | -3.3 | -2.3 | -6.5 | 3.2 | -4.3
CC(C)OCCCNC(=S)NNC(=O)C(c1ccccc1)c1ccccc1 | 0.3 | -0.2 | 1.6 | -2.3 | -2.9 | -11.6
C1CCc2nc3c(nc2C1)CCCC3 | 2.2 | 11.6 | 3.5 | 3.1 | 6.6 | 10.3
CN1CCN(c2ccc(NC(=O)c3ccc(-c4ccc(Br)cc4)o3)cc2)CC1 | 16.2 | -3.4 | 0.9 | -6.3 | 29.6* | 12.5
O=C(N/N=C\c1ccc(COc2ccc([N+](=O)[O-])cc2)o1)c1ccc(Cl)cc1 | -5.1 | -32.3 | -14.3 | -1.0 | -10.1 | -20.6
Cc1ccc(S(=O)(=O)N2CN(Cc3ccco3)c3nc4ccccc4nc32)cc1 | 1.0 | 3.5 | 0.8 | 16.2* | 1.2 | 11.2
CCOC(=O)c1c2c3c(cccc3n(C)c1=O)C(=O)c1ccccc1-2 | 10.6 | 12.7 | 9.9 | 9.3 | 28.4* | 14.6
SMILES | Fam108B inh | LYPLA2 inh | LYPLA1 counter | PAD4 inh | PME-1 inh | GSTO1 inh
CC(NC(=O)c1ccc(C23CC4CC(CC(C4)C2)C3)cc1)C(=O)O (stereo unspecified) | 0.4 | -1.4 | -2.5 | 1.7 | -2.7 | 0.9
O=C(COC(=O)Cc1ccsc1)NNC(=O)c1ccccc1 | nt | nt | nt | 2.1 | nt | nt
COc1ccccc1Nc1ccc(N)cc1 | 5.6 | 9.1 | 5.0 | -1.1 | -0.1 | 35.4*
COc1ccccc1C1=NOC(COc2ccc3c(C)cc(=O)oc3c2)C1 (stereo unspecified) | -6.5 | 7.0 | 2.1 | -1.0 | 1.2 | 3.0
O=C(O)c1cccc(-n2c(/C=C/c3ccc([N+](=O)[O-])cc3)nc3ccccc3c2=O)c1 | 0.7 | 9.9 | 3.5 | 5.5 | 30.2* | 2.1
COCC1CCN(C(=O)CC2C(=O)NCCN2Cc2cccc(Oc3ccccc3)c2)CC1 (stereo unspecified) | -4.7 | 2.5 | 7.8 | -2.7 | 3.4 | -3.7
CCOC(=O)c1c(NC(=O)COC(=O)c2cccnc2OCC)sc(C(=O)N(CC)CC)c1C | nt | nt | nt | 2.5 | nt | nt
CC(C)(C)OC(=O)C[C@@H]1C/C=C\C[C@H](CC(=O)N(CCO)Cc2ccccc2)C(=O)NCCOC1=O | nt | nt | nt | 3.2 | nt | nt
COc1cccc(N=Nc2c(=O)[nH]n3c(=O)c4c([nH]c23)CCC4)c1 | 5.5 | -3.3 | 2.9 | -0.8 | 36.1* | 9.6
Cc1ccccc1Cn1nnc2c1C(=O)c1ccccc1C2=O | 4.4 | 2.0 | 3.4 | -9.5 | 5.5 | 38.3*
COc1cc2c(cc1OC)C(NC(=O)C(F)(F)F)CNC2=O (stereo unspecified) | 1.6 | 6.7 | 0.1 | -2.3 | -2.0 | 15.7
COc1cccc(-c2nc(NCc3ccccc3)c3ccccc3n2)c1O | 1.8 | 2.2 | -4.5 | -8.2 | -2.3 | 15.5
O=C1NCCCC2c3cc(O)c4ccccc4c3OC12N1CCCCC1 (stereo unspecified) | 9.1 | 1.8 | 4.5 | 33.6* | 16.8 | 80.6*
CCC(=O)N1CCC(NC(=O)Nc2ccc(OC(F)(F)F)cc2)CC1 | nt | 1.6 | 0.3 | 2.4 | -2.1 | nt
CC(C)(C)c1ccc(S(=O)(=O)Nc2ccccn2)cc1 | 0.3 | -1.2 | -1.3 | -3.3 | -2.8 | 5.5
O=[N+]([O-])c1cc(-c2nnc(-c3ccccc3)o2)ccc1Oc1ccc(Cl)cc1 | 5.2 | -4.0 | -2.6 | -4.8 | -2.1 | 1.2
CC(C)(C)OC(=O)NCCCC1=CC2=CC(=O)C(C)(OC(=O)C3CCCC3)C(=O)C2=CO1 (stereo unspecified) | 0.6 | 9.4 | 12.9 | 26.1* | 9.1 | 12.6
COc1ccccc1N1CCN(C(=O)C2CCN(S(=O)(=O)c3ccc(C)cc3)CC2)CC1 | -0.7 | -2.0 | -0.5 | -6.4 | 41.1* | 6.4
C[C@@H](O)CC(=O)O | 1.4 | 1.4 | 2.9 | -6.4 | -3.0 | 4.6
N=c1oc2cc(O)ccc2cc1C(=O)Nc1nc2ccccc2s1 | 14.6 | 0.3 | 1.9 | -3.0 | 29.7* | -3.1
COc1cccc(/C=N/Nc2ncnc3c2[nH]c2ccc(C)cc23)c1OC | 2.7 | 0.0 | 2.8 | 0.4 | 10.7 | 37.0*
Cc1cc(=O)[nH]c(SCC(=O)c2ccc(F)c(C)c2)n1 | -0.7 | 1.1 | -2.9 | -1.4 | 1.6 | -4.1
COc1ccc(/C=C/c2c(-c3ccc(OC)cc3)oc3cccnc23)cc1 | 0.6 | -0.4 | -3.4 | -0.3 | 27.2* | 0.8
